Test results: PubChem BioAssay AID1345085 (National Center for Advancing Translational Sciences (NCATS), 2018)
Inconclusive results are not listed. Values without a mark were called inactive. Active and inactive are the calls of the source. Calls follow the shape of the dose curve; as a rule, active = well fitted cell-killing curve with a large enough effect; inconclusive = small, poorly fitted or top-dose-only effect, or effect the other way; inactive = no such curve, though single readings can be large or run the other way.

Test system: SKOV3
Test: Confirmatory qHTS for gynecologic anti-cancer compounds from libraries of approved drugs and bioactive compounds; also: nearly all actives have a fitted effect of over 55% in size
Conditions: gynecologic cancer cell panel viability, ATPlite luminescence, 48 h; series mostly up to 57.6 µM
Method in brief: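 ATP-based luminescent viability (ATPlite) after 48 h drug treatment at 37 °C, 5% CO2, across 57.5 uM–0.977 nM in 1:3 steps. Cells seeded at 1,000 per well 16 h beforehand; IC50 values computed, HEK 293T as selectivity control.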
% is scaled to controls: 0 for no effect and ±100 for the full control effect; potency is read from the fitted curve at half-maximal effect.

Row | Structure (SMILES) | Potency | activity change, negative = viability loss
1 | CC(=O)NCC(=O)N1C2CCC1c1cc(Nc3ncc(C(F)(F)F)c(NC4CCC4)n3)ccc12 (stereo not given) | 17.2 µM (active) | 
2 | Cc1cncc2cccc(S(=O)(=O)N3CCCN(C(=O)CN)C[C@@H]3C)c12 | inactive | 
3 | NS(=O)(=O)c1ccc(Nc2nc(OCC3CCCCC3)c3[nH]cnc3n2)cc1 | inactive | 
4 | COc1ccc2c(c1)c(CC(=O)O)c(C)n2C(=O)c1ccc(Cl)cc1 | inactive | 
5 | Cc1cnc(Nc2ccc(OCCN3CCCC3)cc2)nc1Nc1cccc(S(=O)(=O)NC(C)(C)C)c1 | 10.9 µM (active) | 
6 | Cc1cnc(CNC(=O)c2c(=O)c3ccc(N4CCCN(C)CC4)nc3n3c2sc2ccccc23)cn1 |  | 5.48% [at 10.7 µM]
7 | CCCCc1nc2cc(/C=C/C(=O)NO)ccc2n1CCN(CC)CC | 0.769 µM (active) | 
8 | COc1cc(Nc2c(C#N)cnc3cc(OCCCN4CCN(C)CC4)c(OC)cc23)c(Cl)cc1Cl | 19.3 µM (active) | 
9 | CCCCN(CCCC)C(=O)CN1C[C@H](c2ccc3c(c2)OCO3)[C@@H](C(=O)O)[C@@H]1c1ccc(OC)cc1 | inactive | 
10 | CCc1c2c(nc3ccc(O)cc13)-c1cc3c(c(=O)n1C2)COC(=O)[C@]3(O)CC | 0.0243 µM (active) | 
11 | Cc1c(C)n(Cc2ccc(-c3ccccc3C(=O)O)cc2)c2ccc(C(=O)N[C@@H](C)c3ccc([N+](=O)[O-])cc3)cc12 | inactive | 
12 | CNC(=O)c1ccccc1Sc1ccc2c(/C=C/c3ccccn3)n[nH]c2c1 | 19.3 µM (active) | 
13 | CNc1nc(Nc2ccc(C(=O)N3CCOCC3)cc2OC)ncc1Cl | inactive | 
14 | COc1cc2c(NC3CCN(C(C)C)CC3)nc(C3CCCCC3)nc2cc1OCCCN1CCCC1 | 30.6 µM (active) | 
15 | C[C@]12CCC(=O)C=C1[C@@H]1C[C@@H]1[C@H]1[C@@H]3[C@@H]4C[C@@H]4[C@@]4(CCC(=O)O4)[C@@]3(C)CC[C@@H]12 | inactive | 
16 | O=C(CCCCCCC(=O)Nc1ccccc1)NO | 1.37 µM (active) | 
17 | CCCC(=O)O[C@]1(C(=O)CCl)[C@@H](C)C[C@H]2[C@@H]3CCC4=CC(=O)C=C[C@]4(C)[C@@]3(F)C(=O)C[C@@]21C | inactive | 
18 | Cc1cnc(Nc2ccc(CN3CCOCC3)cc2)nc1Nc1cccc(S(=O)(=O)NC(C)(C)C)c1 | 4.85 µM (active) | 
19 | O=C(Nc1cn[nH]c1-c1nc2ccc(CN3CCOCC3)cc2[nH]1)NC1CC1 | 7.69 µM (active) | 
20 | O=c1cc(CN2CCOCC2)occ1OCCCCCSc1ccnc2cc(C(F)(F)F)ccc12 | inactive | 
21 | Cc1cc(C(=O)N2CCN(c3cccc(Cl)c3)CC2)n(-c2ccccc2)n1 | 0.544 µM (active) | 
22 | COc1cc(N2CCC(N(C)C)CC2)ccc1Nc1ncc(Cl)c(Nc2ccccc2P(C)(C)=O)n1 | 6.11 µM (active) | 
23 | O=c1[nH]c(=O)n([C@H]2C[C@H](O)[C@@H](CO)O2)cc1Br | inactive | 
24 | CC(Oc1cc(-n2cnc3ccc(CN4CCN(C)CC4)cc32)sc1C(N)=O)c1ccccc1C(F)(F)F (stereo not given) | 19.3 µM (active) | 
25 | Cc1ccc(C(=O)Nc2ccc(CN3CCN(C)CC3)c(C(F)(F)F)c2)cc1C#Cc1cnc2cccnn12 | 12.2 µM (active) | 
26 | Cc1cc(SCc2sc(-c3ccc(C(F)(F)F)cc3)nc2C)ccc1OCC(=O)O | inactive | 
27 | Nc1ccccc1NC(=O)c1ccc(CNC(=O)OCc2cccnc2)cc1 | 2.17 µM (active) | 
28 | FC(F)(F)c1ccc(/C=C/c2nc(COc3ccc(CCCCn4ccnn4)cc3)co2)cc1 | inactive | 
29 | Cc1nc(NC(=O)N2CCCC2C(N)=O)sc1-c1ccnc(C(C)(C)C(F)(F)F)c1 (stereo not given) | 0.685 µM (active) | 
30 | CCS(=O)(=O)N1CCN(c2ccc(Nc3ncc(C(N)=O)c(NC4CC4)n3)cc2)CC1 | 15.3 µM (active) | 
